Assay results as given in the supplement of paper PMC8975748.
Counter-ions that a name gives are not always drawn.

The molecules below were run on Saccharomyces cerevisiae BY4741 SeMeCo community (assay: z-score of subpopulation abundance vs DMSO median, subpopulation auxotrophic for HM; higher = larger share of this subpopulation than in DMSO controls). Settings: 10 µM; 24 h; SM minimal medium; subpopulation (auxotrophy): HM.
Experimental: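 Fluorescent four-plasmid SeMeCo (self-establishing metabolically cooperating S. cerevisiae BY4741 community; plasmids pH-mRuby2, pL-mWasabi, pU-eCFP, pM-TagRFP657) was grown 24 h in minimal SM medium with each Selleck FDA-approved drug at 10 µM in 384-well plates. Cells were fixed and imaged by high-content confocal microscopy. For each auxotrophic subpopulation (and the prototroph), a z-score gives the deviation from the DMSO vehicle-control population median.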

Row | Structure (SMILES) | z-score of subpopulation abundance
1 | C[N+](C)(C)CCCCCCCCCC[N+](C)(C)C [Decamethonium Bromide] | -0.42
2 | COc1ccc(C(CN(C)C)C2(O)CCCCC2)cc1 (centres undefined) [Venlafaxine HCl] | -0.61
3 | CCC1=C[C@H]2CN3CCc4c([nH]c5ccccc45)[C@](C(=O)OC)(C2)[C@H]13 [Catharanthine] | -0.61
4 | CN[C@@H]1[C@@H](O)[C@@H](O[C@@H]2[C@@H](O)[C@H](O[C@H]3O[C@H](CN)CC[C@H]3N)[C@@H](N)C[C@H]2N)OC[C@]1(C)O.CN[C@@H]1[C@@H](O)[C@@H](O[C@@H]2[C@@H](O)[C@H](O[C@H]3O[C@H]([C@@H](C)N)CC[C@H]3N)[C@@H](N)C[C@H]2N)OC[C@]1(C)O.CN[C@@H]1[C@@H](O)[C@@H](O[C@@H]2[C@@H](O)[C@H](O[C@H]3O[C@H]([C@@H](C)NC)CC[C@H]3N)[C@@H](N)C[C@H]2N)OC[C@]1(C)O [Gentamicin Sulfate] | -0.24
5 | N#Cc1nn(-c2c(Cl)cc(C(F)(F)F)cc2Cl)c(N)c1[S+]([O-])C(F)(F)F (centres undefined) [Fipronil] | -0.23
6 | CC(C)N(CCC(C(N)=O)(c1ccccc1)c1ccccn1)C(C)C (centres undefined) [Disopyramide] | 0.08
7 | C=C[C@H]1CN2CC[C@H]1C[C@H]2[C@H](O)c1ccnc2ccccc12 [Cinchonidine] | -0.43
8 | C[C@@H]1CC[C@H]2[C@@H](C)C(=O)O[C@@H]3O[C@@]4(C)CC[C@@H]1[C@]32OO4 [Artemisinin] | -2.41
9 | CN[C@@H]1[C@@H](O)[C@@H](O[C@@H]2[C@@H](O)[C@H](O[C@H]3O[C@H]([C@@H](C)O)[C@@H](O)[C@H](O)[C@H]3N)[C@@H](N)C[C@H]2N)OC[C@]1(C)O [Geneticin (G418 Sulfate)] | -0.26
10 | C[N+]12CCC(CC1)C(OC(=O)C(O)(c1ccccc1)c1ccccc1)C2 (centres undefined) [Clidinium Bromide] | -0.38
11 | CCOC(=O)Nc1ccc(NCc2ccc(F)cc2)cc1N [Retigabine 2HCl] | 0.88
12 | CN(C)C(=O)Oc1ccc[n+](C)c1 [Pyridostigmine Bromide] | 0.07
13 | CCN1CC2(OC(=O)c3ccccc3NC(C)=O)CCC(OC)C34C1C(CC23)C1(O)CC(OC)C2CC4C1(O)C2OC (centres undefined) [Lappaconitine] | -0.28
14 | CC[C@H]1[C@@H]2C[C@H]3[C@@H]4N(C)c5ccccc5[C@]45C[C@@H]([C@@H]2[C@H]5O)N3[C@@H]1O [Ajmaline] | -0.37
15 | CCN(CC)CCOC(=O)C(O)(c1ccccc1)c1ccccc1 [Benactyzine hydrochloride] | -0.6
16 | C[C@H]1O[C@H](O[C@H]2[C@H](O)[C@@H](O)[C@@H](O)[C@H](O)[C@@H]2O)[C@@H](N)C[C@@H]1NC(=N)C(=O)O [Kasugamycin hydrochloride] | -0.08
17 | CN1c2ccccc2C(NCCCCCCC(=O)O)c2ccc(Cl)cc2S1(=O)=O (centres undefined) [Tianeptine sodium] | -0.51

Row | Structure (SMILES) | z-score of subpopulation abundance
18 | CN(C)[C@@H]1C(=O)C(C(N)=O)=C(O)[C@@]2(O)C(=O)C3=C(O)c4c(O)cccc4[C@@](C)(O)[C@H]3[C@H](O)[C@@H]12 [Oxytetracycline (Terramycin)] | 0.64
19 | CC(C)(O)C(Cl)(Cl)Cl [Chlorobutanol] | -0.53
20 | CC[C@H]1CN2CC[C@]3(C(=O)Nc4ccccc43)[C@@H]2C[C@@H]1/C(=C\OC)C(=O)OC [Rhynchophylline] | -0.29
21 | CCN(C)C(=O)Oc1cccc([C@H](C)N(C)C)c1 [Rivastigmine] | -0.34
22 | C[N+]1(C)[C@@H]2C[C@@H](OC(=O)[C@H](CO)c3ccccc3)C[C@H]1[C@@H]1O[C@@H]12 [Methscopolamine] | 0.16
23 | CC[N+](C)(CC)CCOC(=O)C(O)(c1ccccc1)c1ccccc1 [Methylbenactyzine Bromide] | 0.02
24 | CC[C@@]1(O)C(=O)OCc2c1cc1n(c2=O)Cc2cc3ccccc3nc2-1 [Camptothecin] | 0.23
25 | C=C(C)[C@H]1Cc2c(ccc3c2O[C@@H]2COc4cc(OC)c(OC)cc4[C@@H]2C3=O)O1 [Rotenone (Barbasco)] | 0.89
26 | CN1[C@@H]2C[C@@H](OC(=O)[C@H](CO)c3ccccc3)C[C@H]1[C@@H]1O[C@@H]12 [Scopolamine HBr trihydrate] | -1.19
27 | O=[N+]([O-])C(Br)(CO)CO [Bronopol] | -0.03
28 | COc1ccc2c(c1)[C@]13CCCC[C@@H]1[C@H](C2)N(C)CC3 [Dextromethorphan hydrobromide hydrate] | 0.71
29 | O=C(O[C@H]1C[C@H]2CC[C@@H](C1)[N+]21CCCC1)C(O)(c1ccccc1)c1ccccc1 [Trospium chloride] | 0.4
30 | C[C@@H]1O[C@@H](O[C@H]2C[C@@H](O)[C@]3(CO)[C@H]4[C@H](O)C[C@]5(C)[C@@H](C6=CC(=O)OC6)CC[C@]5(O)[C@@H]4CC[C@]3(O)C2)[C@H](O)[C@H](O)[C@H]1O [Ouabain] | -0.63
31 | Oc1cccc2cccnc12 [8-Hydroxyquinoline] | 2.14
32 | CC(=O)O[C@H]1C[C@@H]2CC[C@@H]3[C@H](CC[C@@]4(C)[C@H]3C[C@H]([N+]3(C)CCCCC3)[C@@H]4OC(C)=O)[C@@]2(C)C[C@@H]1[N+]1(C)CCCCC1 [Pancuronium dibromide] | -1.06
33 | CC(C)=CCOc1c2occc2cc2ccc(=O)oc12 [Imperatorin] | 1.29
34 | NC(=O)CN1CCCC1=O [Piracetam] | 1.21
